ELG1 DNA repair: inhibitors of ELG1-dependent DNA repair in HEK293T cells | HEK293T ELG1-luciferase reporter, luminescence, 16 h; DNA damage induced by 5-fluorouridine | Potency, µM (highest dose often 46.1 µM), for the others: at the highest dose activity change, negative = inhibition, most hits filed as inhibitors | 330,000 compounds, 2.3% hits; also: nearly all actives have a fitted effect of over 55% in size
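Quantitative HTS, concentration-response format. 2,000 cells/well co-treated with 5-fluorouridine and compound, 16 hr in 5% CO2 at 37 °C; ONE-Glo luminescence read after 30 min.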
ALOX12 inh: blocks human arachidonate 12S-lipoxygenase. P18054. purified 12hLO, xylenol orange hydroperoxide absorbance. Potency, µM (doses to about 108 µM), for the others: at the highest dose activity change, negative = inhibition, most hits filed as inhibitors. 580,000 compounds, 1.1% hits
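Purified human 12hLO (150 nM final) in 25 mM Hepes, 0.01% Triton X-100, pH 7.0 was preincubated 15 min at room temperature with compound. Then 40 uM arachidonic acid was added, 30 min. Hydroperoxide was read by Fe-XO absorbance ratio 573/405 nm.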
TDP1 cell CPT: DT40-hTDP1 cell growth loss with CPT | chicken DT40 Tdp1-/-;hTDP1 cells + 20 nM CPT, ATP luminescence, 48 h | 420,000 compounds, 12% hits | Potency, µM (top dose mostly 46.2 µM), for the others: at the highest dose activity change, negative = growth inhibition, usual class: inhibitors; also: nearly all actives have a fitted effect of over 55% in size
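Chicken DT40 Tdp1-/- cells complemented with human TDP1, 400 cells/well, exposed to compounds plus 20 nM camptothecin for at least 48 h at 37 C; viability read as ATP content by CellTiter-Glo luminescence.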
RORgamma inh: inhibitors of mouse ROR gamma transcriptional activity; Drosophila S2 Gal4-RORgamma UAS-luciferase reporter, 20 h; 310,000 compounds, 5.4% hits; Potency, µM (top dose mostly 53.6 µM), for inactives: at the top dose activity change, negative = inhibition, hits mostly inhibitors; P51450; also: nearly all actives have a fitted effect of over 60% in size
Target sequence (P51450 whole entry, looked up, the tested form may be a part): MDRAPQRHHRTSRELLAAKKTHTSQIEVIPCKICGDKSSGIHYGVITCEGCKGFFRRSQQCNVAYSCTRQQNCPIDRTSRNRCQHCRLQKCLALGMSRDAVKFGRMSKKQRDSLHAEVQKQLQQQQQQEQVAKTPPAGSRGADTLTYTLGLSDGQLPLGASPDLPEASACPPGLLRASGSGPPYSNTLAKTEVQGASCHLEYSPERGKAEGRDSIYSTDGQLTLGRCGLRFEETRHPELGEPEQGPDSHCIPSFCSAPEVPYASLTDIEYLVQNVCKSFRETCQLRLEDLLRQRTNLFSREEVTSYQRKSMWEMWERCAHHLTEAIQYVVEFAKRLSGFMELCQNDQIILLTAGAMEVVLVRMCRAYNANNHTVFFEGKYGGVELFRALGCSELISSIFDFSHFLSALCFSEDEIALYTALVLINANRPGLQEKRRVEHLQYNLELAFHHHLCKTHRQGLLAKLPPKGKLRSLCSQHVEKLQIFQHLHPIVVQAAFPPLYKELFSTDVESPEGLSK
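Drosophila Schneider cells stably carrying a metallothionein-driven Gal4 DBD–ROR gamma fusion and a UAS-Photinus luciferase reporter were exposed to compound for 1 hr, then induced with copper sulfate (700 uM final) for 20 hr at ambient temperature before luminescence reading.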
VP16 counter: counter-screen for ROR gamma inhibitors: Gal4-VP16 reporter | Drosophila S2 Gal4-VP16 UAS-luciferase, luminescence, 20 h | Potency, µM (highest dose often 53.6 µM), for inactives: at the top dose activity, negative = inhibition, actives largely listed as inhibitors | 310,000 compounds, 3.5% hits | AID 2546;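 also: Gal4-VP16 expression switched on by copper sulfate through the metallothionein promoter; nearly all actives have a fitted effect of over 50% in size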
DT40 TDP1 no CPT: qHTS for Inhibitors of human tyrosyl-DNA phosphodiesterase 1 (TDP1): qHTS in cells in absence of CPT. AID 686978, 2013. Potency, µM (titrated, usually from 46.2 µM), inactives show top-dose activity change, negative = growth inhibition, usual class: inhibitors. 420,000 compounds, 15% hits. DT40 Tdp1-/- hTDP1 cells, no CPT, ATP luminescence, 48 h; also: nearly all actives have a fitted effect of over 55% in size
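Stably hTDP1-transfected Tdp1-null chicken DT40 cells were treated with library compounds minus camptothecin and grown for at least 48 hr at 37 °C, after which cellular ATP was quantified by luminescence.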
* marks the source's active call; other numbers are inactive results; [ ] = another dose, or the depositor's remark. A selection: hits, their analogues and other compounds. The true share with any hit is near 15%. Calls follow the shape of the dose curve; as a rule, active = well fitted curve in the direction sought with a large enough effect; inconclusive = small, poorly fitted or top-dose-only effect, or another doubt; inactive = no such curve, though single readings can be large; an effect the other way counts as inactive or inconclusive. % is scaled to controls: 0 for no effect and ±100 for the full control effect; potency is read from the fitted curve at half-maximal effect.

Screening O=C(COc1ccccc1)NCCC1CCN(C(=O)Nc2ccccc2)CC1 returned ALOX12 inh 51.3%.
`Cc1ccc(Cn2c(C(C)Nc3nc(-c4ccc(F)cc4)cs3)nc3cc(Cl)c(Cl)cc32)cc1` (stereo not drawn) gave ALOX12 inh -22.3%, TDP1 cell CPT 29.1µM* and DT40 TDP1 no CPT inconclusive.
For COc1ccc(C(=O)NC(C(=O)NC(C)C(C)C)C2CCN(C(=O)CC(C)(C)C)CC2)cc1 (stereo not drawn) the results were ALOX12 inh 42.5%.
`CCCNC(=O)C(Cc1ccc(I)cc1)NC(=O)c1ccc2ccccc2n1` (stereo not drawn) gave ELG1 DNA repair inconclusive, ALOX12 inh -19.3%, TDP1 cell CPT inconclusive and DT40 TDP1 no CPT 20.6µM*.
For COc1ccc(C2/C=C\CN(C(=O)C3CCCC3)[C@H](Cc3ccccc3)C(=O)N2Cc2ccc(F)cc2)cc1 (stereo partly drawn) the results were ELG1 DNA repair -23.7%, ALOX12 inh -17.2%, TDP1 cell CPT 23.1µM*, RORgamma inh -15.3%, VP16 counter 7.4% and DT40 TDP1 no CPT inconclusive.
`COc1ccc(CNC(=O)C2CC(c3cc(C(F)(F)F)cc(C(F)(F)F)c3)=NO2)cc1` (stereo not drawn) gave ELG1 DNA repair -19.0%, ALOX12 inh -15.4%, TDP1 cell CPT 3.26µM*, RORgamma inh 0.3%, VP16 counter 0.1% and DT40 TDP1 no CPT 4.61µM*.
Screening COCCN(C(=O)COC(=O)c1ccccc1Nc1ccccc1)c1c(N)n(Cc2ccccc2)c(=O)[nH]c1=O returned ELG1 DNA repair inconclusive, ALOX12 inh inconclusive, TDP1 cell CPT 20.6µM* and DT40 TDP1 no CPT inconclusive.
`CC(C)OC(=O)c1c(-c2ccccc2)c(-c2ccccc2)nn(C)c1=O` gave ALOX12 inh 1.2%, TDP1 cell CPT inconclusive and DT40 TDP1 no CPT 20.6µM*.
Screening COc1ccc2cc(C(C)C(=O)N3CCC(C)CC3)ccc2c1 (stereo not drawn) returned ELG1 DNA repair -13.5%, ALOX12 inh -8.6%, TDP1 cell CPT 16.4µM*, RORgamma inh 7.6%, VP16 counter -1.9% and DT40 TDP1 no CPT inconclusive.
For O=C(NC[C@H]1Cn2c(-c3ccc(Cl)cc3)cnc2CO1)C1CCCC1 the results were ALOX12 inh 58.3%[176 µM].
Screening Cc1cccc(CN2CCN(Cn3nc(C)c4ccccc4c3=O)CC2)c1 returned ALOX12 inh -0.2%.
COC(=O)CCOc1ccc(S(=O)(=O)Nc2cccc(Cl)c2C)cc1 was read as ALOX12 inh 6.0%.
Screening COc1ccc(OC)c(NC(=O)Nc2cccc(-c3ccc(N4CCCCC4)nn3)c2)c1 returned ALOX12 inh -3.4%.
Screening CCCc1[nH]n(-c2nc3ccccc3s2)c(=O)c1C=NCCCOC returned ELG1 DNA repair inconclusive, ALOX12 inh 4.8%, TDP1 cell CPT -11.6%, RORgamma inh inconclusive, VP16 counter -4.5% and DT40 TDP1 no CPT -0.4%.
For CCOC(=O)c1[nH]c(C)c(C(=O)Nc2cccc(Cl)c2C)c1C the results were ELG1 DNA repair -10.7%, ALOX12 inh -2.7%, TDP1 cell CPT 10.3µM*, RORgamma inh 10.0%, VP16 counter 9.4% and DT40 TDP1 no CPT 16.4µM*.
Screening COC(=O)C(Cc1ccccc1)NC(=S)NC(=O)c1ccccc1 (stereo not drawn) returned ELG1 DNA repair -20.9%, ALOX12 inh inconclusive, TDP1 cell CPT inconclusive, RORgamma inh 3.16µM*, VP16 counter inconclusive and DT40 TDP1 no CPT 18.4µM*.
`Cn1nccc1C(=O)Nc1ccc(OC(=O)c2ccnn2C)cc1` gave ELG1 DNA repair 23.1µM*, ALOX12 inh 4.0%, TDP1 cell CPT -26.3%, RORgamma inh 36.5%, VP16 counter -11.6% and DT40 TDP1 no CPT -20.2%.
For COc1cccc(Cn2c(NCc3cccnc3)nc3c2c(=O)n(C)c(=O)n3C)c1 the results were ELG1 DNA repair inconclusive, ALOX12 inh -7.4%, TDP1 cell CPT 1.03µM*, RORgamma inh inconclusive, VP16 counter inconclusive and DT40 TDP1 no CPT 1.03µM*.
For COCCNC(=O)c1ccc2c(c1)N(C)C(CC(=O)N1CCCOCC1)CO2 (stereo not drawn) the results were ALOX12 inh -6.2%.
For O=C(Nc1ccc2c(c1)OCO2)c1ccc(NC2CC2)c([N+](=O)[O-])c1 the results were ELG1 DNA repair -21.7%, ALOX12 inh 3.6%, TDP1 cell CPT 20.6µM*, RORgamma inh 13.7%, VP16 counter -17.1% and DT40 TDP1 no CPT 20.6µM*.
CCOc1ccc(CCNC(=O)c2ccc(CNS(=O)(=O)c3ccccc3)cc2)cc1OCC was read as ELG1 DNA repair inconclusive, ALOX12 inh -5.5%, TDP1 cell CPT inconclusive, RORgamma inh 10.0%, VP16 counter -2.5% and DT40 TDP1 no CPT inconclusive.
O=C(NCCCN1CCCCC1)c1ccc2c(c1)NC(=O)C(N1CCCCC1)S2 (stereo not drawn) was read as ELG1 DNA repair 4.8%, ALOX12 inh 5.2%, TDP1 cell CPT inconclusive, RORgamma inh 10.4%, VP16 counter -5.8% and DT40 TDP1 no CPT -18.9%.
Screening CCc1nccn1CCC(=O)N1CCCC(Nc2ccc(C(C)C)cc2)C1 (stereo not drawn) returned ELG1 DNA repair -7.7%, ALOX12 inh -21.3%, TDP1 cell CPT inconclusive, RORgamma inh -5.9%, VP16 counter 5.9% and DT40 TDP1 no CPT 18.4µM*.
COc1cc2c(cc1OC)C(C)N(C(=O)c1cccs1)CC2 (stereo not drawn) was read as ELG1 DNA repair inconclusive, ALOX12 inh 0.0%, TDP1 cell CPT inconclusive, RORgamma inh -16.2%, VP16 counter -18.6%[10 µM] and DT40 TDP1 no CPT inconclusive.
For CN1CCN(C(=O)C(C)(C)Oc2nn(CC3CC3)c3ccc(CN4CCCC4)cc23)CC1 the results were ALOX12 inh 41.0%[176 µM].
`COc1ccc(CN2C(=S)NC(C)(C)CC2(C)O)cc1` (stereo not drawn) gave ELG1 DNA repair 12.2%, ALOX12 inh -20.2%, TDP1 cell CPT 15.0%, RORgamma inh 12.6µM*, VP16 counter inconclusive and DT40 TDP1 no CPT -3.9%.
CN(Cc1c(C(=O)N/N=C/c2cccs2)nnn1-c1nonc1N)c1ccccc1 was read as ELG1 DNA repair 0.6%, ALOX12 inh 10.1%, TDP1 cell CPT 15.6%, RORgamma inh 5.62µM*, VP16 counter inconclusive and DT40 TDP1 no CPT 17.6%.

Screening results (PubChem)
